Screening data (PubChem BioAssay)
DT40 TDP1 CPT = qHTS for Inhibitors of human tyrosyl-DNA phosphodiesterase 1 (TDP1): qHTS in cells in presence of CPT | AID 686979, 2013 | hit rate 12% among 420,000 | chicken DT40 Tdp1-/-;hTDP1 cells + 20 nM CPT, ATP luminescence, 48 h | Potency, µM (titrated, usually from 46.2 µM), inactives show at the highest dose activity change, negative = growth inhibition, usual class: inhibitors; also: % is scaled to controls: 0 for no effect and ±100 for the full control effect; nearly all actives have a fitted effect of over 55% in size
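Cell growth measured by CellTiter-Glo luminescence after a minimum 48 h, 37 C compound exposure with 20 nM CPT in Tdp1-knockout DT40 cells stably expressing hTDP1, seeded 400/well; qHTS titration format.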
HT1080 IDH1KD tx = qHTS for induction of synthetic lethality in tumor cells producing 2HG: qHTS for the HT-1080-IDH1KD cell line; AID 686971, 2013; Potency, µM (series often up to 46.1 µM), for the others: at the highest dose activity, negative = toxicity, most hits filed as cytotoxic; hit rate 2% among 360,000; HT-1080 IDH1 knockdown viability, ATP luminescence, 48 h;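 also: 0% = DMSO wells and -100% = cell-free medium wells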
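% activity derives from luminescence (CellTiter-Glo), normalised to DMSO and no-cell wells. HT-1080-IDH1KD cells, 750/well, had 48 h compound exposure at 37 °C.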
TGFb inhibitor = qHTS for Inhibitors of TGF-b | Potency, µM (series often up to 46.1 µM), inactives show top-dose activity, negative = inhibition, most hits filed as inhibitors | hit rate 1.2% among 410,000 | HepG2 CAGA-GFP TGF-b/SMAD3 reporter, GFP fluorescence, 18 h; TGF-beta stimulated, 500 pg/mL final; also: % is scaled to controls: 0 for no effect and ±100 for the full control effect; nearly all actives have a fitted effect of over 65% in size
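TGF-beta reporter screen: HEPG2 CAGA-GFP, 1% FBS, 500 pg/mL TGF-beta final, 18 h; per-cell GFP summed per well; curves fitted and categorized by class.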
DT40 TDP1 no CPT = qHTS for Inhibitors of human tyrosyl-DNA phosphodiesterase 1 (TDP1): qHTS in cells in absence of CPT; DT40 Tdp1-/- hTDP1 cells, no CPT, ATP luminescence, 48 h; Potency, µM (titrated, usually from 46.2 µM), inactives show at the highest dose activity change, negative = growth inhibition, actives largely listed as inhibitors; hit rate 15% among 420,000; also: % is scaled to controls: 0 for no effect and ±100 for the full control effect; nearly all actives have a fitted effect of over 55% in size
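Seeded 400 DT40-hTDP1 cells/well (vehicle DMSO, no 20 nM CPT); pinned compounds; ≥48 hr at 37 °C; CellTiter-Glo luminescence as viability measure.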
HT1080NT lethal = qHTS for induction of synthetic lethality in tumor cells producing 2HG: qHTS for the HT-1080-NT fibrosarcoma cell line | HT-1080-NT fibrosarcoma viability, CellTiter-Glo ATP luminescence, 48 h | hit rate 1.6% among 360,000 | AID 686970, 2013 | Potency, µM (doses to about 46.1 µM), for the others: top-dose activity, negative = less viability, actives largely listed as cytotoxic;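 also: NT is the 2HG producing partner of a matched IDH1 knockdown line; 0% = DMSO-treated cells and -100% = media-only wells without cells; nearly all actives have a fitted effect of over 55% in size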
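Viability of the 2HG-overproducing fibrosarcoma line after 48 hours of compound exposure at 37 degrees C was determined by luminescence with CellTiter-Glo, and concentration-effect curves were then fitted and categorized.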
HepG2 tox = qHTS for Inhibitors of TGF-b: Cytotox Counterscreen | HepG2 CAGA-GFP viability, ATP luminescence, 18 h | Potency, µM (highest dose often 46.1 µM), without a hit: top-dose activity change, negative = cytotoxicity, most hits filed as cytotoxic | hit rate 0.76% among 410,000 | AID 588856, 2011
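HepG2 CAGA-GFP cells (1000/well, DMEM with 1% FBS) received compound, then TGF-beta at 500 pg/mL final, and were incubated 18 hours at 37 degrees C. Viability was read by CellTiter-Glo luminescence. Media-only wells were set as complete cell-killing and DMSO as no toxicity.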
* = called active by the depositor; ? = inconclusive; nt = not tested or not shown; [ ] = remark or other dose. Compounds with a hit are over-represented: about 17% of the library has one in this group of screens. Calls follow the shape of the dose curve; as a rule, active = well fitted curve in the direction sought with a large enough effect; inconclusive = small, poorly fitted or top-dose-only effect, or another doubt; inactive = no such curve, though single readings can be large; an effect the other way counts as inactive or inconclusive. Potency is read from the fitted curve at half-maximal effect.

SMILES	DT40 TDP1 CPT	HT1080 IDH1KD tx	TGFb inhibitor	DT40 TDP1 no CPT	HT1080NT lethal	HepG2 tox
O=C(Nc1ccc2c(c1)CCCN2C(=O)c1cccs1)c1cccc(F)c1	?	?	-16%	?	?	-33%
COCCn1c(C)cc(C2=NNC(=NC(C)(C)C)SC2)c1C	-97%	-6%	-2%	18µM*	-17%	-15%
O=[N+]([O-])c1cccc(S(=O)(=O)N2CCCCC2c2cccnc2)c1 (stereo unspecified)	21µM*	-5%	-1%	?	5%	2%
CCc1c(C)nc2nncn2c1NCc1ccc(Cl)cc1	8.2µM*	nt	nt	4.6µM*	nt	-18%
O=C(CN1CCN(c2nc(-c3ccccc3)cs2)CC1)NNC(=O)c1ccco1	-28%	0%	28%	-26%	-17%	-32%
COc1ccc(CN(Cc2cc3cc4c(cc3[nH]c2=O)OCO4)C(=O)NC2CCCCC2)cc1	18µM*	-18%	-5%	23µM*	-15%	-9%
CCOc1ccc(CCNC(=O)CSc2cc(=O)n(CC)c3ccccc23)cc1OCC	?	-16%	13%	?	-1%	1%
C=CCNc1ncnc2c1ncn2[C@H]1CN(Cc2ccc(F)cc2)C[C@@H](CO)O1	?	1%	-6%	?	?	4%
Clc1ccc2nc(CSCc3ccccc3)cn2c1	-5%	17%	-11%	?	20%	-7%
O=C(Nc1cc(S(=O)(=O)N2CCOCC2)ccc1Cl)C(=O)c1c(-c2ccccc2)cc2ccccn12	21µM*	-3%	-12%	23µM*	6%	-1%
Cc1ccccc1NC(=O)c1ccc(NS(=O)(=O)c2cc(C(C)(C)C)cc(C)c2C)cc1	?	?	?	15µM*	?	10%
COc1ccc2[nH]c(CN3CCN(C(C)C)C(CCO)C3)c(C)c2c1 (stereo unspecified)	16%	10%	11%	-24%	6%	6%
O=C(CSCC(=O)Nc1nc(-c2ccc3c(c2)OCO3)cs1)Nc1nccs1	12µM*	0%	-2%	26µM*	10%	-7%
COC(=O)[C@@]12C[C@@H](CC(=O)N3CCSCC3)C(=O)N(CCc3ccc(OC)c(OC)c3)C1=CCC(C)(C)C2	?	1%	nt	?	2%	nt
CC(C)CNCC(=O)N1c2ccccc2Sc2ccccc21	16µM*	-1%	3%	?	0%	-19%
COc1ccccc1C1c2[nH]c3ccccc3c2C[C@H]2C(=O)N(C3CCN(Cc4ccccc4)CC3)CC(=O)N12 (stereo partly specified)	?	?	11µM*	9.2µM*	?	-43%
Cc1ccc(S(=O)(=O)CCSc2n[nH]c(=O)n2-c2ccccc2)cc1	1%	-16%	1%	?	?	24%
C[C@@H]1ON(C)[C@H]2C[C@H]3c4[nH]c5ccccc5c4CCN3C[C@@H]12	9%	4%	3%	-10%	0%	-18%
O=C(CSc1nc2ccccc2nc1N1CCCC1)Nc1ccc(Cl)cc1	?	-1%	2%	26µM*	-18%	-10%
NC(=O)c1cc(S(=O)(=O)N2CCN(c3ccc([N+](=O)[O-])cc3)CC2)cs1	?	-11%	?	?	-17%	-11%
O=C(CNC1CCCC1)Nc1ccc(N2CCCCCC2)cc1	?	?	12%	?	-29%	-14%
FC(F)(F)c1ccc(-c2cccc3c2C2CC3CCN2C(=S)NCCc2ccccc2)cc1 (stereo unspecified)	?	0%	-12%	?	7%	-50%
CCCCOc1ccc(C2C(=O)N(C3CCCCC3)CC(=O)N2C2CCCCC2)cc1 (stereo unspecified)	-8%	nt	-6%	-15%	nt	2%
COc1cc(OC)c(OC)cc1CCC(C)NCCC(c1ccccc1)c1ccccc1 (stereo unspecified)	6.5µM*	?	14µM*	5.8µM*	?	11µM*
CCc1ccc(-c2cc(C)no2)cc1S(=O)(=O)NCc1ccco1	21µM*	?	3%	?	-17%	-2%
SMILES	DT40 TDP1 CPT	HT1080 IDH1KD tx	TGFb inhibitor	DT40 TDP1 no CPT	HT1080NT lethal	HepG2 tox
CC(C)c1ccc(/C=C/C(=O)n2nnc3ccccc32)cc1	16µM*	?	10%	?	?	-44%
CCCN1C(C(=O)c2ccccc2)=C(OC(=O)COc2ccc(C)cc2)c2ccccc2S1(=O)=O	4.1µM*	nt	?	5.2µM*	nt	-23%
COC(=O)c1c(C)c2c(C)cc3ccccn3c-2c1C(=O)OC	?	-11%	?	29µM*	-3%	-15%
O=C(NCCc1ccccc1)c1cnc2sc(N3CCCCC3)nn2c1=O	8.2µM*	nt	9%	21µM*	nt	-19%
CC(=O)Nc1nc2n(n1)C(c1ccc(F)cc1)C=C(c1ccccc1)N2 (stereo unspecified)	?	-2%	2%	18µM*	-1%	-19%
C=Cc1ccc(Cn2c(=O)n(-c3ccc(C)cc3)c(=O)c3c2c2cc(OC)ccc2n3C)cc1	?	nt	13%	26µM*	nt	0%
O=C(NCc1ccccc1Cl)C1CCC(=O)N(CC2CCCCC2)C1 (stereo unspecified)	-21%	0%	18%	-22%	0%	4%
COc1ccccc1-c1cc(C(=O)NCc2ccccc2)c2c(-c3ccc(C)cc3)[nH]nc2n1	23µM*	nt	-38%	?	nt	-51%
Cn1c(=O)oc2cc(S(=O)(=O)NCCC(=O)N3CCN(c4ccccc4)CC3)ccc21	?	12%	14%	-15%	3%	8%
COc1ccccc1/C=C/C(=O)OCC(=O)NC1CCCCCCC1	-24%	8%	2%	-25%	11%	-15%
O=c1cc(CN2CCN(Cc3ccccc3)CC2)c2ccc(O)c(O)c2o1	10µM*	?	0%	15µM*	?	-5%
S=C1Cc2ccccc2N1	0.92µM*	5.2µM*	5.6µM*	0.73µM*	4.6µM*	8.9µM*
COc1cccc(NC(=O)C2CCC(CNS(=O)(=O)c3ccc4c(c3)CCCC(=O)N4)CC2)c1 (stereo unspecified)	12µM*	nt	49%	15µM*	nt	-25%
